# Test results from PubChem BioAssay (EPA / NIEHS).
# Calls of active or inactive are those of the source. The calls were made as follows: active = hit-call score of the fitted dose curve at least 0.9, where 1 is the maximum; inactive = score below 0.9.
# Experiments:
# Settings in all cases: mRNA level, 48 h; actives raise or lower the signal
# [1] = read-out: Cytochrome P450 (CYP24A1), CYP24A1 (gene 1591); assay: LTEA_HepaRG_CYP24A1: Life Technologies and Expression Analysis (LTEA) Assay for Cytochrome P450 (CYP24A1) using HepaRG (AID 2283478)
# Outline: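 Differentiated HepaRG cells, pre-cultured 48 h, were exposed in duplicate for 48 h in serum-free induction medium to 8 half-log concentrations (top 100 uM, 0.5% DMSO). CYP24A1 mRNA was quantified by TaqMan qRT-PCR, normalized to ACTB/GAPDH/POLR2A, fitted bidirectionally versus DMSO.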
# [2] = read-out: Cytochrome P450 (CYP1A2), CYP1A2 (gene 1544); assay: LTEA_HepaRG_CYP1A2: Life Technologies and Expression Analysis (LTEA) Assay for Cytochrome P450 (CYP1A2) using HepaRG (AID 2283479)
# Outline: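 Differentiated human HepaRG cells in serum-free induction medium were exposed in duplicate for 48 h to 8-point half-log concentrations up to 100 uM in 0.5% DMSO. CYP1A2 mRNA measured by qRT-PCR, normalized to ACTB, GAPDH, POLR2A; bidirectional fit vs DMSO.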
# [3] = read-out: cysteine-aspartic acid protease (CASP8), CASP8 (gene 841); assay: LTEA_HepaRG_CASP8: Life Technologies and Expression Analysis (LTEA) Assay for cysteine-aspartic acid protease (CASP8) using HepaRG (AID 2283480)
# Outline: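 qRT-PCR readout of CASP8 mRNA, normalized to three housekeeping genes, after 48 h chemical exposure of HepaRG cells; 8-point half-log series, top 100 uM, 0.5% DMSO vehicle. Bidirectional curve fitting against DMSO baseline.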
# [4] = read-out: Cytochrome P450 2C19 (Homo sapiens) (UniProt P33261); assay: LTEA_HepaRG_CYP2C19: Life Technologies and Expression Analysis (LTEA) Assay for CYP2C19 using HepaRG (AID 2283482)
# Outline: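 Differentiated human HepaRG cells were exposed for 48 h in serum-free induction medium to 8 concentrations (top 100 uM, half-log steps, 0.5% DMSO). CYP2C19 mRNA was measured by qRT-PCR, normalized to ACTB/GAPDH/POLR2A, and fitted bidirectionally against DMSO.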
# CYP2C8 (gene 1558) = assay: LTEA_HepaRG_CYP2C8: Life Technologies and Expression Analysis (LTEA) Assay for CYP2C8 using HepaRG (AID 2283483)
# Outline: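 HepaRG (human liver line), 48 h chemical exposure, 8-pt half-log series from 100 uM, 0.5% DMSO vehicle. Readout: CYP2C8 transcript by qRT-PCR, housekeeping-normalized. Bidirectional fit vs DMSO baseline.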
# CYP2C9 (gene 1559) = assay: LTEA_HepaRG_CYP2C9: Life Technologies and Expression Analysis (LTEA) Assay for CYP2C9 using HepaRG (AID 2283484)
# Outline: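 HepaRG, 48 h dosing, 8-pt half-log series, top 100 uM, 0.5% DMSO vehicle. Read-out: CYP2C9 transcript by TaqMan qRT-PCR, housekeeping-normalized (ACTB/GAPDH/POLR2A). Gain or loss fitted vs DMSO baseline.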
# CYP2E1 (gene 1571) = assay: LTEA_HepaRG_CYP2E1: Life Technologies and Expression Analysis (LTEA) Assay for CYP2E1 using HepaRG (AID 2283485)
# Outline: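 CYP2E1 transcript was measured by TaqMan qRT-PCR in human HepaRG cultures after 48 h chemical exposure (top 100 uM, half-log steps, 0.5% DMSO vehicle). Housekeeping-gene normalization; gain or loss fitted relative to DMSO baseline.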
# CYP4A11 (gene 1579) = assay: LTEA_HepaRG_CYP4A11: Life Technologies and Expression Analysis (LTEA) Assay for CYP4A11 using HepaRG (AID 2283486)
# Outline: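 Differentiated HepaRG cells, serum-free induction medium, exposed 48 h in duplicate to 8-point half-log series from 100 uM in 0.5% DMSO. CYP4A11 mRNA measured by qRT-PCR, normalized to ACTB, GAPDH, POLR2A; bidirectional fit versus DMSO.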
# [5] = read-out: Cytochrome P450 3A4 (Homo sapiens) (UniProt P08684); assay: LTEA_HepaRG_CYP3A4: Life Technologies and Expression Analysis (LTEA) Assay for CYP3A4 using HepaRG (AID 2283487)
# Outline: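 Differentiated HepaRG cells, plated 48 h, then dosed 48 h in serum-free induction medium with 0.5% DMSO, 8 half-log concentrations up to 100 uM, duplicate. CYP3A4 mRNA by qRT-PCR, normalized to ACTB/GAPDH/POLR2A; bidirectional fit versus DMSO.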
# [6] = read-out: Pro-epidermal growth factor (Homo sapiens) (UniProt P01133); assay: LTEA_HepaRG_EGF: Life Technologies and Expression Analysis (LTEA) Assay for Epidermal growth factor (EGF) using HepaRG (AID 2283489)
# Outline: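 Differentiated human HepaRG cells, plated 48 h then switched to serum-free induction medium, were exposed for 48 h to test chemicals (8-point half-log series, top 100 uM, 0.5% DMSO). EGF mRNA was quantified by qRT-PCR, normalized to ACTB, GAPDH, POLR2A.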
# [7] = read-out: Ezrin (EZR), EZR (gene 7430); assay: LTEA_HepaRG_EZR: Life Technologies and Expression Analysis (LTEA) Assay for Ezrin (EZR) using HepaRG (AID 2283491)
# Outline: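 EZR transcript levels came from Fluidigm qRT-PCR and were normalized to three housekeeping genes after 48 h chemical exposure of HepaRG cells. Dosing used an 8-point half-log series with a 100 uM top concentration in 0.5% DMSO, tested in duplicate; both directions were fitted versus vehicle.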
# [8] = read-out: Cytochrome P450 3A7 (Homo sapiens) (UniProt P24462); assay: LTEA_HepaRG_CYP3A7: Life Technologies and Expression Analysis (LTEA) Assay for CYP3A7 using HepaRG (AID 2283492)
# Outline: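 HepaRG cells plated 48 h, then dosed in serum-free induction medium for 48 h at 8 concentrations (top 100 uM, half-log steps, 0.5% DMSO). CYP3A7 mRNA by qRT-PCR, normalised to ACTB/GAPDH/POLR2A; bidirectional fit versus DMSO.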
# CYP3A5 (gene 1577) = assay: LTEA_HepaRG_CYP3A5: Life Technologies and Expression Analysis (LTEA) Assay for CYP3A5 using HepaRG (AID 2283493)
# Outline: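 qRT-PCR read-out: CYP3A5 transcript in HepaRG lysates, housekeeping-normalized (ACTB/GAPDH/POLR2A), fitted bidirectionally against 0.5% DMSO baseline. Exposure 48 h, eight half-log concentrations up to 100 uM, duplicates.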
# [9] = read-out: Fatty Acid-Binding Protein 1 (FABP1), FABP1 (gene 2168); assay: LTEA_HepaRG_FABP1: Life Technologies and Expression Analysis (LTEA) Assay for Fatty Acid-Binding Protein 1 (FABP1) using HepaRG (AID 2283494)
# Outline: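 qRT-PCR readout of FABP1 transcript (normalized to three housekeeping genes) after 48 h chemical exposure of HepaRG cells; eight concentrations, half-log steps, max 100 uM, 0.5% DMSO vehicle; gain or loss fitted relative to DMSO baseline.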
# [10] = read-out: Cytochrome P450 4A22 (Homo sapiens) (UniProt Q5TCH4); assay: LTEA_HepaRG_CYP4A22: Life Technologies and Expression Analysis (LTEA) Assay for Cytochrome P450 4A22 (CYP4A22) using HepaRG (AID 2283495)
# Outline: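 qRT-PCR of CYP4A22 mRNA (Fluidigm TaqMan, normalized to three housekeeping genes) after 48 h chemical exposure of HepaRG cells; 8-point half-log series, top 100 uM, 0.5% DMSO vehicle. Bidirectional curve fitting vs DMSO baseline.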
# [11] = read-out: Cytochrome P450 7A1 (Homo sapiens) (UniProt P22680); assay: LTEA_HepaRG_CYP7A1: Life Technologies and Expression Analysis (LTEA) Assay for Cytochrome P450 7A1 (CYP7A1) using HepaRG (AID 2283496)
# Outline: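 Using 0.5% DMSO as vehicle and baseline, chemicals were tested in duplicate over an 8-point range from 100 uM on HepaRG cells for 48 h; qRT-PCR signals were normalised to ACTB, GAPDH and POLR2A.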
# [12] = read-out: Glutathione S-Transferase (GSTA2), GSTA2 (gene 2939); assay: LTEA_HepaRG_GSTA2: Life Technologies and Expression Analysis (LTEA) Assay for Glutathione S-Transferase (GSTA2) using HepaRG (AID 2283497)
# Outline: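 qRT-PCR readout of GSTA2 transcript, normalized to three housekeeping genes, fitted bidirectionally against 0.5% DMSO baseline. Differentiated HepaRG cells received compound for 48 h at 8 concentrations (top 100 uM, half-log steps).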
# [13] = read-out: DNA damage-inducible transcript 3 (DDIT3), DDIT3 (gene 1649); assay: LTEA_HepaRG_DDIT3: Life Technologies and Expression Analysis (LTEA) Assay for DNA damage-inducible transcript 3 (DDIT3) using HepaRG (AID 2283488)
# Outline: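 qRT-PCR readout (Fluidigm TaqMan), housekeeping-normalized to ACTB, GAPDH, POLR2A. HepaRG cells, 48 h exposure, 8-point half-log series from 100 uM in 0.5% DMSO, duplicates. Gain or loss of signal fitted against DMSO baseline.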
# [14] = read-out: Early growth response protein 1 (EGR1) transcription factor, EGR1 (gene 1958); assay: LTEA_HepaRG_EGR1: Life Technologies and Expression Analysis (LTEA) Assay for Early growth response protein 1 (EGR1) transcription factor using HepaRG (AID 2283490)
# Outline: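 HepaRG, 48 h exposure, 8-pt half-log series from 100 uM, 0.5% DMSO vehicle; EGR1 transcript by TaqMan qRT-PCR (Fluidigm array), housekeeping-normalized; bidirectional fit relative to DMSO baseline.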
# Sequence of Cytochrome P450 2C19 (Homo sapiens) (P33261 whole entry, looked up): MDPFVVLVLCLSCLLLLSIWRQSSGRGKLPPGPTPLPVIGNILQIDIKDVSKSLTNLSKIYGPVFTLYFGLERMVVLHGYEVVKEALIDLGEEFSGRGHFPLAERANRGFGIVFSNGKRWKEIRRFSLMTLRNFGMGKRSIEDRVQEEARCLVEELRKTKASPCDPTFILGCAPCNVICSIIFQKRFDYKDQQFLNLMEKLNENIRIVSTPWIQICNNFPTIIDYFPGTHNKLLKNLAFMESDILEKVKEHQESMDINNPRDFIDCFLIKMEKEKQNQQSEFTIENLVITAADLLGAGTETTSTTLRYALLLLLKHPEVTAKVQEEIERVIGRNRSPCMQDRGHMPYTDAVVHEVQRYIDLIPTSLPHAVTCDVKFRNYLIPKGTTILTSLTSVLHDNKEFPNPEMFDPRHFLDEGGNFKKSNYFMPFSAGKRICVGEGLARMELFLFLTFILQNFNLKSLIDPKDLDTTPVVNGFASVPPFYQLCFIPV
# Sequence of Cytochrome P450 3A7 (Homo sapiens) (P24462 whole entry, looked up): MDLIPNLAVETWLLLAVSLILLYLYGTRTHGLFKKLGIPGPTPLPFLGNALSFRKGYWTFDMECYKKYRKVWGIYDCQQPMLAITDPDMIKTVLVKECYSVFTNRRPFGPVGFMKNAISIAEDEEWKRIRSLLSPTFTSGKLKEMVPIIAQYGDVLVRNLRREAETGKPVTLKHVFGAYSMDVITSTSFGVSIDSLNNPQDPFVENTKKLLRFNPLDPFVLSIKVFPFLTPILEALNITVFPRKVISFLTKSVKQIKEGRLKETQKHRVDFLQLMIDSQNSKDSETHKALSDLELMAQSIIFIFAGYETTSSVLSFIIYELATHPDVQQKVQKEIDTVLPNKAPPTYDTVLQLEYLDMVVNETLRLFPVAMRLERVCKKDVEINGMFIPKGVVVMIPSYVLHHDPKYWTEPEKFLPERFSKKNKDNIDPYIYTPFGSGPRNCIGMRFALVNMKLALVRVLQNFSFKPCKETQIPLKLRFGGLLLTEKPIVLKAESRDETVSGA
# Sequence of Cytochrome P450 3A4 (Homo sapiens) (P08684 whole entry, looked up): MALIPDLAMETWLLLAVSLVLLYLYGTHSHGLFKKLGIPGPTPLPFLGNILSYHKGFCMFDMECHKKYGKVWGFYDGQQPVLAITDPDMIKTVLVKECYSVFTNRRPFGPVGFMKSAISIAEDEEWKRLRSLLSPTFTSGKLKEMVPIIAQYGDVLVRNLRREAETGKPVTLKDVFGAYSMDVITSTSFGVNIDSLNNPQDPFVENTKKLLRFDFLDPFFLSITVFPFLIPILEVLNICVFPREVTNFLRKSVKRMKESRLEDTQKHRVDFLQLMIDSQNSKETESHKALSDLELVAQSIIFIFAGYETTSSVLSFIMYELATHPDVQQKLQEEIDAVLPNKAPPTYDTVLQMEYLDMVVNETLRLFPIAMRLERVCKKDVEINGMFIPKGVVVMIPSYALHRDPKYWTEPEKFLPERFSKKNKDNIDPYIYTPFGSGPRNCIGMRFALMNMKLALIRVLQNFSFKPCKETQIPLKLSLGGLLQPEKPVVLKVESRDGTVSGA
smiles,measurement,setting,value
COc1ccc([N+](=O)[O-])cc1N,outcome,[1],inactive
same,AC50,[2],50 µM (active)
same,outcome,[3],inactive
same,outcome,[4],inactive
same,outcome,CYP2C8 (gene 1558),inactive
same,outcome,CYP2C9 (gene 1559),inactive
same,outcome,CYP2E1 (gene 1571),inactive
same,outcome,CYP4A11 (gene 1579),inactive
same,outcome,[5],inactive
same,outcome,[6],inactive
same,outcome,[7],inactive
same,outcome,[8],inactive
same,outcome,CYP3A5 (gene 1577),inactive
same,outcome,[9],inactive
same,outcome,[10],inactive
same,outcome,[11],inactive
same,outcome,[12],inactive
Oc1cccc(O)c1,outcome,[1],inactive
same,outcome,[2],inactive
same,outcome,[3],inactive
same,outcome,[4],inactive
same,outcome,CYP2C8 (gene 1558),inactive
same,outcome,CYP2C9 (gene 1559),inactive
same,outcome,CYP2E1 (gene 1571),inactive
same,outcome,CYP4A11 (gene 1579),inactive
same,outcome,[5],inactive
same,outcome,[6],inactive
same,outcome,[7],inactive
same,outcome,[8],inactive
same,outcome,CYP3A5 (gene 1577),inactive
same,outcome,[9],inactive
same,outcome,[10],inactive
same,outcome,[11],inactive
same,outcome,[12],inactive
NC(=O)N(O)[C@@H]1C=C[C@H](Oc2cccc(Oc3ccc(F)cc3)c2)C1,outcome,[1],inactive
same,AC50,[2],21.2 µM (active)
same,outcome,[3],inactive
same,AC50,[4],76.7 µM (active)
same,AC50,CYP2C8 (gene 1558),27.3 µM (active)
same,AC50,CYP2C9 (gene 1559),58.8 µM (active)
same,AC50,CYP2E1 (gene 1571),32.1 µM (active)
same,AC50,CYP4A11 (gene 1579),30.8 µM (active)
same,AC50,[5],72.1 µM (active)
same,AC50,[13],35.1 µM (active)
same,outcome,[6],inactive
same,outcome,[7],inactive
same,AC50,[8],33.7 µM (active)
same,outcome,CYP3A5 (gene 1577),inactive
same,AC50,[9],74.2 µM (active)
same,AC50,[10],25.6 µM (active)
same,AC50,[12],51 µM (active)
OC1CCCCC1,outcome,[1],inactive
same,outcome,[2],inactive
same,outcome,[3],inactive
same,outcome,[4],inactive
same,outcome,CYP2C8 (gene 1558),inactive
same,outcome,CYP2C9 (gene 1559),inactive
same,outcome,CYP2E1 (gene 1571),inactive
same,outcome,CYP4A11 (gene 1579),inactive
same,outcome,[5],inactive
same,outcome,[6],inactive
same,outcome,[14],inactive
same,outcome,[7],inactive
same,outcome,[8],inactive
same,outcome,CYP3A5 (gene 1577),inactive
same,outcome,[10],inactive
same,outcome,[12],inactive
O=c1c(-c2ccc(O)cc2)coc2cc(O)ccc12,outcome,[1],inactive
same,outcome,[2],inactive
same,outcome,[3],inactive
same,outcome,[4],inactive
same,outcome,CYP2C8 (gene 1558),inactive
same,outcome,CYP2C9 (gene 1559),inactive
same,outcome,CYP2E1 (gene 1571),inactive
same,outcome,CYP4A11 (gene 1579),inactive
same,outcome,[5],inactive
same,outcome,[6],inactive
same,outcome,[7],inactive
same,outcome,[8],inactive
same,outcome,CYP3A5 (gene 1577),inactive
same,outcome,[10],inactive
same,outcome,[12],inactive
